Reference: PubChem BioAssay (NCI)
The panel holds about 83,000 compounds, 20% with a hit somewhere; the sample as a whole holds those more often.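 A percent growth of 40 corresponds to 60% growth inhibition; 0 means no net growth; -100 means all cells died. Active threshold: below 10.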 A number with no mark means an inactive call. Activity calls are given as the source filed them.

Legend:
Assay in all cases: NCI-60 one-dose screen, 48 h (100 = growth as untreated, 0 = no growth, -100 = all killed)
NCI-H322M lung = conditions: 10 µM unless noted
HOP-62 NSCLC = conditions: 10 µM unless noted
HOP-92 NSCLC = conditions: 10 µM unless noted
NCI-H522 lung = conditions: 10 µM unless noted
A549/ATCC NSCLC = conditions: 10 µM unless noted
K-562 leukemia = conditions: 10 µM unless noted
SNB-19 CNS = conditions: 10 µM unless noted
LOX IMVI melanoma = conditions: 10 µM unless noted
SK-MEL-28 melanoma = conditions: 10 µM unless noted
EKVX NSCLC = conditions: 10 µM unless noted
SN12C renal = conditions: 10 µM unless noted
CAKI-1 renal = conditions: 10 µM unless noted
CCRF-CEM leukemia = conditions: 10 µM unless noted
SR leukemia = conditions: 10 µM
RPMI-8226 leukemia = conditions: 10 µM unless noted
IGROV1 ovarian = conditions: 10 µM
BT-549 breast = conditions: 10 µM
OVCAR-4 ovarian = conditions: 10 µM unless noted
HS 578T breast = conditions: 10 µM unless noted

Which growth (NCI-H322M lung) does the source give for `CC(=O)Nc1ccc(C=C2C(=O)NC(=O)NC2=O)cc1` here?
The growth was 104%.

What about the growth (HOP-62 NSCLC) of the same molecule?
Its growth is 103%.

What about the growth (HOP-92 NSCLC) of the same molecule?
The growth was 91.5%.

What about the growth (NCI-H522 lung) of the same molecule?
The growth was 104%.

And the growth (A549/ATCC NSCLC)?
Its growth is 100%.

What about the growth (K-562 leukemia) of the same molecule?
Its growth is 104%.

And the growth (SNB-19 CNS)?
Its growth is 98.4%.

And the growth (LOX IMVI melanoma)?
The growth was 96.8%.

What about the growth (SK-MEL-28 melanoma) of the same molecule?
The growth was 106%.

And the growth (EKVX NSCLC)?
The growth was 106%.

And the growth (SN12C renal)?
The growth was 103%.

And the growth (CAKI-1 renal)?
Its growth is 97.5%.

And the growth (CCRF-CEM leukemia)?
Its growth is 86.1%.

What about the growth (SR leukemia) of the same molecule?
The growth was 95.7%.

And the growth (RPMI-8226 leukemia)?
The growth was 98.3%.

And the growth (IGROV1 ovarian)?
The growth was 107%.

What about the growth (BT-549 breast) of the same molecule?
Its growth is 112%.

For `C[CH2][Pb]([CH2]C)([CH2]C)[O]C(=O)COc1ccccc1`, which growth (NCI-H322M lung) is on record?
The growth was 0.448% (active).

And the growth (HOP-62 NSCLC)?
Its growth is -9.05% (active).

What about the growth (K-562 leukemia) of the same molecule?
The growth was 4.92% (active).

What about the growth (LOX IMVI melanoma) of the same molecule?
Its growth is -35.8% (active).

What about the growth (SK-MEL-28 melanoma) of the same molecule?
Its growth is 28.3%.

And the growth (SN12C renal)?
Its growth is 8.52% (active).

And the growth (CAKI-1 renal)?
The growth was -5.81% (active).

And the growth (OVCAR-4 ovarian)?
Its growth is 14.8%.

And the growth (IGROV1 ovarian)?
Its growth is 2.01% (active).

And the growth (HS 578T breast)?
Its growth is 4.72% (active).

And the growth (BT-549 breast)?
The growth was -11.4% (active).

How did the growth (NCI-H322M lung) turn out when `Nc1nc(N)c(-c2ccc(Cl)c(Cl)c2)c(/C=C/c2ccc(S(=O)(=O)F)cc2)n1` was run?
The growth was 89.8%.

And the growth (HOP-62 NSCLC)?
The growth was 91.3%.

What about the growth (A549/ATCC NSCLC) of the same molecule?
The growth was 81.3%.

And the growth (K-562 leukemia)?
The growth was 53.4%.

What about the growth (SNB-19 CNS) of the same molecule?
The growth was 102%.

What about the growth (LOX IMVI melanoma) of the same molecule?
Its growth is 69.1%.

What about the growth (SK-MEL-28 melanoma) of the same molecule?
The growth was 98.1%.

What about the growth (SN12C renal) of the same molecule?
The growth was 93.1%.

What about the growth (CAKI-1 renal) of the same molecule?
The growth was 84.4%.

What about the growth (CCRF-CEM leukemia) of the same molecule?
Its growth is 58.7%.

And the growth (SR leukemia)?
The growth was 76.3%.

What about the growth (RPMI-8226 leukemia) of the same molecule?
Its growth is 93.1%.

And the growth (IGROV1 ovarian)?
Its growth is 89.3%.

What about the growth (BT-549 breast) of the same molecule?
The growth was 94.6%.

With `CC(C)Nc1ccc(Nc2ccccc2)cc1` as the molecule, how does the growth (NCI-H322M lung) read?
The growth was 73.4%.

What about the growth (NCI-H522 lung) of the same molecule?
The growth was 40.8%.

What about the growth (A549/ATCC NSCLC) of the same molecule?
Its growth is 24.1%.

And the growth (K-562 leukemia)?
Its growth is 24.6%.

And the growth (SNB-19 CNS)?
Its growth is 33.7%.

What about the growth (LOX IMVI melanoma) of the same molecule?
Its growth is 14.5%.

What about the growth (SK-MEL-28 melanoma) of the same molecule?
Its growth is 85.1%.

And the growth (EKVX NSCLC)?
The growth was 29.4%.

And the growth (SN12C renal)?
Its growth is 19.8%.

And the growth (CAKI-1 renal)?
Its growth is 41.6%.

What about the growth (CCRF-CEM leukemia) of the same molecule?
Its growth is 38.3%.

And the growth (SR leukemia)?
Its growth is 51.2%.

And the growth (RPMI-8226 leukemia)?
The growth was 11.5%.

What about the growth (IGROV1 ovarian) of the same molecule?
Its growth is 27%.

And the growth (HS 578T breast)?
The growth was 17.9%.

And the growth (BT-549 breast)?
The growth was 22.8%.

How did the growth (NCI-H322M lung) turn out when `CCOc1ccc(C(O)CN(C)Cc2ccccc2)cc1Cl` (stereo not given) was run?
Its growth is 102%.

And the growth (HOP-92 NSCLC)?
Its growth is 75.4%.

And the growth (NCI-H522 lung)?
Its growth is 97.1%.

And the growth (A549/ATCC NSCLC)?
The growth was 102%.

And the growth (K-562 leukemia)?
Its growth is 92.5%.

What about the growth (SNB-19 CNS) of the same molecule?
Its growth is 100%.

What about the growth (LOX IMVI melanoma) of the same molecule?
Its growth is 98.6%.

And the growth (SK-MEL-28 melanoma)?
The growth was 98.5%.

And the growth (EKVX NSCLC)?
Its growth is 95.7%.

What about the growth (SN12C renal) of the same molecule?
The growth was 102%.

What about the growth (CAKI-1 renal) of the same molecule?
Its growth is 93.3%.

What about the growth (CCRF-CEM leukemia) of the same molecule?
The growth was 108%.

What about the growth (SR leukemia) of the same molecule?
Its growth is 95.7%.

What about the growth (RPMI-8226 leukemia) of the same molecule?
Its growth is 104%.

And the growth (OVCAR-4 ovarian)?
The growth was 103%.

What about the growth (IGROV1 ovarian) of the same molecule?
The growth was 106%.

And the growth (HS 578T breast)?
Its growth is 101%.

`C=CC(O)CN1CC1CC` (stereo not given) was tested. Which growth (NCI-H322M lung) did it give?
The growth was 106%.

And the growth (HOP-62 NSCLC)?
Its growth is 101%.

What about the growth (A549/ATCC NSCLC) of the same molecule?
Its growth is 92.8%.

And the growth (K-562 leukemia)?
Its growth is 101%.

And the growth (SNB-19 CNS)?
The growth was 97.8%.

And the growth (LOX IMVI melanoma)?
The growth was 92.6%.

And the growth (SK-MEL-28 melanoma)?
Its growth is 105%.

What about the growth (EKVX NSCLC) of the same molecule?
The growth was 102%.

And the growth (SN12C renal)?
Its growth is 99%.

And the growth (CCRF-CEM leukemia)?
Its growth is 116%.

And the growth (OVCAR-4 ovarian)?
The growth was 112%.

And the growth (IGROV1 ovarian)?
Its growth is 108%.

What about the growth (HS 578T breast) of the same molecule?
The growth was 97.3%.

How did the growth (NCI-H322M lung) turn out when `CC(=O)[O][Hg][c]1nc2c(c(=O)n(C)c(=O)n2C)n1C` was run?
Its growth is 95.7%.

What about the growth (HOP-62 NSCLC) of the same molecule?
The growth was 120%.

And the growth (A549/ATCC NSCLC)?
The growth was 102%.

And the growth (K-562 leukemia)?
Its growth is 60.3%.

What about the growth (SK-MEL-28 melanoma) of the same molecule?
The growth was 90.1%.

And the growth (SN12C renal)?
Its growth is 104%.

And the growth (CAKI-1 renal)?
Its growth is 83.5%.

And the growth (SR leukemia)?
Its growth is 41.3%.

What about the growth (RPMI-8226 leukemia) of the same molecule?
The growth was 102%.

What about the growth (OVCAR-4 ovarian) of the same molecule?
Its growth is 95.1%.

And the growth (IGROV1 ovarian)?
The growth was 81%.

And the growth (HS 578T breast)?
Its growth is 105%.

And the growth (BT-549 breast)?
The growth was 111%.

Which growth (NCI-H322M lung) does the source give for `C/C(=C\c1cc(C(F)(F)F)n(-c2ccc(N)cc2)n1)[C@@H]1C[C@@H]2O[C@]2(C)CCC[C@H](C)[C@H](O)[C@@H](C)C(=O)C(C)(C)[C@@H](O)CC(=O)O1` here?
The growth was 22.2%.

What about the growth (HOP-92 NSCLC) of the same molecule?
The growth was 37.9%.

What about the growth (A549/ATCC NSCLC) of the same molecule?
Its growth is 1.71% (active).

What about the growth (K-562 leukemia) of the same molecule?
The growth was 6.37% (active).

What about the growth (LOX IMVI melanoma) of the same molecule?
Its growth is 4.2% (active).

And the growth (SK-MEL-28 melanoma)?
Its growth is 39.1%.

What about the growth (EKVX NSCLC) of the same molecule?
Its growth is 31.8%.

What about the growth (SN12C renal) of the same molecule?
The growth was 23.1%.

And the growth (CAKI-1 renal)?
The growth was 25.3%.

And the growth (SR leukemia)?
Its growth is -16.4% (active).

And the growth (OVCAR-4 ovarian)?
Its growth is 44.7%.

And the growth (IGROV1 ovarian)?
Its growth is 31.1%.

What about the growth (HS 578T breast) of the same molecule?
Its growth is -11.5% (active).

And the growth (BT-549 breast)?
The growth was -2.85% (active).

Which results are given for `CSc1ccccc1NP1(=O)OCC(C)([N+](=O)[O-])CO1` (stereo not given)?
growth (NCI-H322M lung): 126%; growth (HOP-92 NSCLC): 89.4%; growth (NCI-H522 lung): 103%; growth (A549/ATCC NSCLC): 95.9%; growth (K-562 leukemia): 75.4%; growth (SNB-19 CNS): 97.1%; growth (LOX IMVI melanoma): 97.3%; growth (SK-MEL-28 melanoma): 98.6%; growth (EKVX NSCLC): 97.8%; growth (SN12C renal): 98%; growth (CAKI-1 renal): 99.3%; growth (CCRF-CEM leukemia): 80.8%; growth (SR leukemia): 91.3%; growth (RPMI-8226 leukemia): 111%; growth (OVCAR-4 ovarian): 105%; growth (IGROV1 ovarian): 119%; growth (HS 578T breast): 103%; growth (BT-549 breast): 90.1%

How did the growth (NCI-H322M lung) turn out when `CCOC(=O)Nc1cc(Cl)c([N+](=O)[O-])c(NC(=O)OCC)n1` was run?
Its growth is 97.1%.

And the growth (HOP-92 NSCLC)?
The growth was 78.2%.

And the growth (NCI-H522 lung)?
The growth was 7.41% (active).

What about the growth (A549/ATCC NSCLC) of the same molecule?
The growth was 95.2%.

What about the growth (K-562 leukemia) of the same molecule?
The growth was 8.75% (active).

What about the growth (SNB-19 CNS) of the same molecule?
The growth was 98.1%.

And the growth (LOX IMVI melanoma)?
Its growth is 61.5%.

And the growth (SK-MEL-28 melanoma)?
The growth was 79%.

And the growth (SN12C renal)?
The growth was 96.5%.

What about the growth (CAKI-1 renal) of the same molecule?
The growth was -95.5% (active).

What about the growth (CCRF-CEM leukemia) of the same molecule?
Its growth is 33.1%.

What about the growth (SR leukemia) of the same molecule?
The growth was -22.8% (active).

And the growth (RPMI-8226 leukemia)?
Its growth is 71.5%.

And the growth (OVCAR-4 ovarian)?
The growth was 112%.

And the growth (IGROV1 ovarian)?
Its growth is 55.6%.

And the growth (HS 578T breast)?
The growth was 106%.

What about the growth (BT-549 breast) of the same molecule?
The growth was 94.6%.
